The full ranking holds about 16,000 sequences; the median of “rpm ratio (pull-down/input)” is about 0.5, and the highest 2% start at about 5.5. Many of the other results were omitted from the sample, so the highest values are more common in it than they were.

For this assay, the target named is T1, MBP-FoxP3dN (Mus musculus, UniProt Q99JB6 188-423).
T1 sequence: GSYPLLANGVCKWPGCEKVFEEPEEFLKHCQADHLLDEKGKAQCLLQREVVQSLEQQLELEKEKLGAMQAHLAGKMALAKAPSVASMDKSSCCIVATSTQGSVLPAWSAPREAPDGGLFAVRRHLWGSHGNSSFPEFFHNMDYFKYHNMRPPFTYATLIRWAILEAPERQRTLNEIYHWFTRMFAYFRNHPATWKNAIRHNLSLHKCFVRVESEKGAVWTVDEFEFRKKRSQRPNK
The experiment in a line: PD-seq (MBP pull-down with sequencing); 20 mM Tris-HCl pH 7.5, 100 mM NaCl, 1.5 mM MgCl2, 0.4 uM protein, 0.1 uM dsDNA library, 30 min, room temperature, amylose pull-down; high values mean tight binding. As to conditions: protein: recombinant; tags: His6-MBP; chain copies: 2; dsDNA, one strand shown. A digest of the protocol: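 Protein and DNA were mixed at 0.4 µM and 0.1 µM and held for 30 min at room temperature in Tris pH 7.5 buffer with NaCl and MgCl2; the protein was a His6-MBP-tagged, N-terminally truncated mouse FoxP3 or FoxP1 fragment from E. coli, and the DNA a Klenow-filled double-stranded degenerate library. Amylose resin captured the complexes, which were washed three times. Binding is read as reads-per-million enrichment of pull-down versus input after Illumina sequencing, with replicates pooled.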
“GATGATTGTTCTCCCAGCTGATGAATTTTTACGATCGAGTAAACAAATTTTCCTAATCTTTCTGTTCAAGCGCCATCTAC”: the binding signal was 0.226 RPM ratio (pull-down/input).

Consider “GATGATTGTTCTCCCAGCTGATGAATTAGGCACGTCGAGTAAACAAATTTTCCTAATCTTTCTGTTCAAGCGCCATCTAC”, for which the binding signal is 1.03 RPM ratio (pull-down/input).

On to “GATGATTGTTCTCCCAGCTGATGAATTGATCTTGTCGAGTAAACAAATTTTCCTAATCTTTCTGTTCAAGCGCCATCTAC”, for which the binding signal is 0.293 RPM ratio (pull-down/input).

On to “GATGATTGTTCTCCCAGCTGATGAATTATGCATTTCGAGTAAACAAATTTTCCTAATCTTTCTGTTCAAGCGCCATCTAC”, for which the binding signal is 7.25 RPM ratio (pull-down/input).

For “GATGATTGTTCTCCCAGCTGATGAATTATTTCATTCGAGTAAACAAATTTTCCTAATCTTTCTGTTCAAGCGCCATCTAC”, the binding signal was 0.381 RPM ratio (pull-down/input).

On to “GATGATTGTTCTCCCAGCTGATGAATTATGTGTTTCGAGTAAACAAATTTTCCTAATCTTTCTGTTCAAGCGCCATCTAC”, for which the binding signal is 4.42 RPM ratio (pull-down/input).

For the sequence “GATGATTGTTCTCCCAGCTGATGAATTATGTCTTTCGAGTAAACAAATTTTCCTAATCTTTCTGTTCAAGCGCCATCTAC”, the binding signal is 1.78 RPM ratio (pull-down/input).

As for “GATGATTGTTCTCCCAGCTGATGAATTATGTTCATCGAGTAAACAAATTTTCCTAATCTTTCTGTTCAAGCGCCATCTAC”, the binding signal is 1.09 RPM ratio (pull-down/input).

For the sequence “GATGATTGTTCTCCCAGCTGATGAATTATGTTGATCGAGTAAACAAATTTTCCTAATCTTTCTGTTCAAGCGCCATCTAC”, the binding signal is 7.26 RPM ratio (pull-down/input).

Turning to “GATGATTGTTCTCCCAGCTGATGAATTGTCGTAGTCGAGTAAACAAATTTTCCTAATCTTTCTGTTCAAGCGCCATCTAC”, the binding signal was 0.56 RPM ratio (pull-down/input).

With “GATGATTGTTCTCCCAGCTGATGAATTGTTTGTCTCGAGTAAACAAATTTTCCTAATCTTTCTGTTCAAGCGCCATCTAC”, the binding signal is 7.63 RPM ratio (pull-down/input).

As for “GATGATTGTTCTCCCAGCTGATGAATTATGATAATCGAGTAAACAAATTTTCCTAATCTTTCTGTTCAAGCGCCATCTAC”, the binding signal is 0.653 RPM ratio (pull-down/input).

“GATGATTGTTCTCCCAGCTGATGAATTTCAACGATCGAGTAAACAAATTTTCCTAATCTTTCTGTTCAAGCGCCATCTAC”: the binding signal is 0.284 RPM ratio (pull-down/input).

In the case of “GATGATTGTTCTCCCAGCTGATGAATTATTCAACTCGAGTAAACAAATTTTCCTAATCTTTCTGTTCAAGCGCCATCTAC”, the binding signal was 0.381 RPM ratio (pull-down/input).

“GATGATTGTTCTCCCAGCTGATGAATTATCTTGGTCGAGTAAACAAATTTTCCTAATCTTTCTGTTCAAGCGCCATCTAC”: the binding signal is 0.323 RPM ratio (pull-down/input).

As to “GATGATTGTTCTCCCAGCTGATGAATTTGGTTAGTCGAGTAAACAAATTTTCCTAATCTTTCTGTTCAAGCGCCATCTAC”, the binding signal was 2.03 RPM ratio (pull-down/input).

In the case of “GATGATTGTTCTCCCAGCTGATGAATTTGTATCTTCGAGTAAACAAATTTTCCTAATCTTTCTGTTCAAGCGCCATCTAC”, the binding signal is 5.56 RPM ratio (pull-down/input).

For the sequence “GATGATTGTTCTCCCAGCTGATGAATTCCATTCGTCGAGTAAACAAATTTTCCTAATCTTTCTGTTCAAGCGCCATCTAC”, the binding signal was 0.494 RPM ratio (pull-down/input).

Turning to “GATGATTGTTCTCCCAGCTGATGAATTAGTGCGATCGAGTAAACAAATTTTCCTAATCTTTCTGTTCAAGCGCCATCTAC”, the binding signal is 0.851 RPM ratio (pull-down/input).

“GATGATTGTTCTCCCAGCTGATGAATTGTGGCGTTCGAGTAAACAAATTTTCCTAATCTTTCTGTTCAAGCGCCATCTAC”: the binding signal was 2.54 RPM ratio (pull-down/input).

For the sequence “GATGATTGTTCTCCCAGCTGATGAATTTCACGAATCGAGTAAACAAATTTTCCTAATCTTTCTGTTCAAGCGCCATCTAC”, the binding signal was 0.212 RPM ratio (pull-down/input).

As for “GATGATTGTTCTCCCAGCTGATGAATTCTGTTAGTCGAGTAAACAAATTTTCCTAATCTTTCTGTTCAAGCGCCATCTAC”, the binding signal was 5.31 RPM ratio (pull-down/input).

“GATGATTGTTCTCCCAGCTGATGAATTATTTCTGTCGAGTAAACAAATTTTCCTAATCTTTCTGTTCAAGCGCCATCTAC”: the binding signal is 0.335 RPM ratio (pull-down/input).

With “GATGATTGTTCTCCCAGCTGATGAATTACTGATTTCGAGTAAACAAATTTTCCTAATCTTTCTGTTCAAGCGCCATCTAC”, the binding signal is 0.523 RPM ratio (pull-down/input).

Consider “GATGATTGTTCTCCCAGCTGATGAATTATGATGATCGAGTAAACAAATTTTCCTAATCTTTCTGTTCAAGCGCCATCTAC”, for which the binding signal is 1.63 RPM ratio (pull-down/input).

Take “GATGATTGTTCTCCCAGCTGATGAATTATGTTGTTCGAGTAAACAAATTTTCCTAATCTTTCTGTTCAAGCGCCATCTAC”: the binding signal is 7.62 RPM ratio (pull-down/input).

For “GATGATTGTTCTCCCAGCTGATGAATTATGTTGGTCGAGTAAACAAATTTTCCTAATCTTTCTGTTCAAGCGCCATCTAC”, the binding signal was 6.57 RPM ratio (pull-down/input).

As to “GATGATTGTTCTCCCAGCTGATGAATTTATTCTTTCGAGTAAACAAATTTTCCTAATCTTTCTGTTCAAGCGCCATCTAC”, the binding signal was 0.542 RPM ratio (pull-down/input).

As to “GATGATTGTTCTCCCAGCTGATGAATTGCCTCGGTCGAGTAAACAAATTTTCCTAATCTTTCTGTTCAAGCGCCATCTAC”, the binding signal was 0.565 RPM ratio (pull-down/input).

On to “GATGATTGTTCTCCCAGCTGATGAATTACCCTGATCGAGTAAACAAATTTTCCTAATCTTTCTGTTCAAGCGCCATCTAC”, for which the binding signal is 0.253 RPM ratio (pull-down/input).

For the sequence “GATGATTGTTCTCCCAGCTGATGAATTTTGGCCTTCGAGTAAACAAATTTTCCTAATCTTTCTGTTCAAGCGCCATCTAC”, the binding signal is 2.06 RPM ratio (pull-down/input).

As to “GATGATTGTTCTCCCAGCTGATGAATTCTGCAGCTCGAGTAAACAAATTTTCCTAATCTTTCTGTTCAAGCGCCATCTAC”, the binding signal is 2.66 RPM ratio (pull-down/input).

The values above are taken from PMC12820563, “FoxP3 forms a head-to-head dimer in vivo and stabilizes its multimerization on adjacent microsatellites”.
